Consider 11 molecules from PubChem BioAssay (NCI).

The panel holds about 83,000 compounds, 20% with a hit somewhere; the sample as a whole holds those more often.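 Step 1: grow cells in 96-well plates. Step 2: add test compound at a single concentration. Step 3: incubate 48 h. Step 4: record percent growth.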 Values without a mark were called inactive. Activity calls are given as the source filed them. The calls were made as follows: active = growth percent below 10; inactive = the rest.

Holding throughout (assay): NCI-60 one-dose screen, 48 h (100 = growth as untreated, 0 = no growth, -100 = all killed)
What all share (settings): 10 µM

Assay [1] has as its system SK-MEL-2 melanoma.
Assay [2] relates to EKVX NSCLC.
The test system of assay [3] is SN12C renal.
Assay [4] has as its system UO-31 renal.
The test system of assay [5] is ACHN renal.
The test system of assay [6] is CAKI-1 renal.
Assay [7] relates to A498 renal.
The test system of assay [8] is CCRF-CEM leukemia.
For assay [9], the system named is MOLT-4 leukemia.
For assay [10], the system named is SR leukemia.
The test system of assay [11] is RPMI-8226 leukemia.
The subject of assay [12] is OVCAR-8 ovarian.
Assay [13] deals with OVCAR-5 ovarian.
Assay [14] concerns OVCAR-4 ovarian.
The subject of assay [15] is SK-OV-3 ovarian.
The subject of assay [16] is IGROV1 ovarian.
In assay [17] the test system is OVCAR-3 ovarian.
Assay [18] deals with HS 578T breast.
The test system of assay [19] is NCI/ADR-RES ovarian.
Assay [20] deals with TK-10 renal.

With `COc1ccc(C2CC(c3cc(OC)c(OC)c(OC)c3)=NN2)cc1` (configuration not stated), the growth in assay [1] was 87.6%; in assay [2] it was 91.2%; in [3], 94.5%; in assay [4], 62.7%; in assay [5] it was 99%; in assay [6] it was 69%. Also, the growth is 87.4% in assay [7]; 57.3% in assay [8]; 73.4% in assay [9]; -35.1% (active) in [10]; -8.7% (active) in assay [11]; 100% in assay [12]. Also, the growth in assay [13] was 97.9%; in assay [14], 84.9%; in [15], 81.5%; in [16] it was 62.6%; in [17] it was 35.1%; in assay [18] it was 104%. For the same molecule, the growth in assay [19] was 68.3%.
For `CS(=O)(=O)c1nccc(-c2c(-c3cccc(OCc4ccc(F)cc4)c3)nc3sccn23)n1`, the growth was 96% in assay [1]; 97.2% in [2]; 77.7% in [3]; -24.1% (active) in assay [4]; 94.9% in assay [5]; 34.4% in assay [6]. In addition, the growth in [7] is 77.3%; in assay [8] it was 50%; in [9], 24.2%; in assay [10], 38.6%; in [11], 71.7%; in assay [12], 86.3%. Further, the growth is 102% in assay [13]; 65.1% in assay [14]; 60.7% in [15]; 49.7% in assay [16]; 88.3% in assay [17]; 73.4% in [18]. Further, the growth in [19] was 89.4%.
For the molecule `COc1cc(-c2nn(-c3cccc(NC(=O)NCCNS(=O)(=O)c4ccc(Cl)cc4)c3)cc2-c2ccncc2)ccc1Cl`, the growth in assay [1] is 2.83% (active); in assay [2], 29.8%; in assay [3] it was 35.5%; in assay [4], 21.1%; in [20], 5.09% (active); in assay [5], 11.3%. Besides, the growth in [8] is 9.85% (active); in [9], 12.1%; in assay [10], 1.18% (active); in assay [11], -2.02% (active); in assay [12], 8.88% (active); in assay [13], 27.9%. Moreover, the growth in assay [14] was 33.3%; in assay [15], 19.3%; in [16], 25.2%; in [17], 2.8% (active); in assay [18] it was 18.8%; in assay [19], 71%.
Consider `Cc1ccc(NCCN(C)CC(C)O)c2c(=O)c3ccc(Cl)cc3sc12` (configuration not stated), for which the growth was 66.8% in assay [1]; 78.5% in assay [2]; 49.8% in assay [3]; 51.5% in assay [4]; 79.1% in [20]; 44.6% in assay [5]. In addition, the growth in assay [8] is 20.4%; in [9] it was 16.2%; in assay [10], -28.9% (active); in assay [11] it was -8.72% (active); in assay [12], 58.1%; in [13], 77.9%. Moreover, the growth in assay [14] is 67.9%; in assay [15], 91.6%; in assay [17], 73.3%; in [18] it was 58.6%; in assay [19], 57.8%.
As to `COc1ccc(/C=C2\CCCC3=C2NC(N)=NC3c2ccc(OC)cc2)cc1` (configuration not stated), the growth in assay [1] is 98.2%; in [2], 92.1%; in [3], 86.7%; in assay [4] it was 72.8%; in [5], 98.3%; in assay [6], 90.1%. For the same molecule, the growth in assay [7] is 84.5%; in [8] it was 87.6%; in assay [9], 84.2%; in assay [10] it was 81.9%; in assay [11], 57.7%; in [12], 95.8%. Also, the growth in assay [13] was 103%; in assay [14], 72.8%; in assay [15], 78.3%; in assay [16] it was 99.7%; in assay [17], 102%; in assay [18], 112%. For the same molecule, the growth in [19] is 90.8%.
`COc1ccc(-c2onc(N)c2-c2cc(OC)c3c(c2)OCO3)cc1`: the growth is 13.6% in [1]; 62% in assay [2]; 25.9% in [3]; 55.2% in [4]; 43.8% in assay [5]; 34% in assay [6]. The growth in [7] was 12%; in [8], 14.5%; in assay [9], 13.7%; in assay [10] it was 9.86% (active); in assay [11], 26.7%; in [12], 39.3%. Also, the growth in [13] was 51.3%; in [14] it was 61.9%; in assay [15], 38.7%; in [16], 41.5%; in assay [17], -1.21% (active); in assay [18], 33.8%. Also, the growth in assay [19] was -10.2% (active).
For `COc1ccccc1/C=N\N/C(N)=N\N=C\c1ccccc1OC`, the growth in assay [1] was 21.4%; in assay [2] it was 26.1%; in assay [3] it was 18.4%; in assay [4], 14.1%; in assay [5], 20.5%; in assay [6], -7% (active). The growth in [7] was -66.5% (active); in [8], -19.6% (active); in [9], 4.77% (active); in assay [10], -23.1% (active); in assay [11], 1.89% (active); in assay [12] it was 27.2%. Also, the growth was 32.3% in assay [13]; 42.4% in assay [14]; 26.3% in assay [15]; 12% in assay [16]; -13.2% (active) in assay [17]; -14.7% (active) in [18]. Besides, in [19], the growth is 22.6%.
As to `Clc1ccc(/C=C2\CCCC3C2=Nc2ccccc2NC3c2ccc(Cl)cc2)cc1` (configuration not stated), the growth in [1] is 92.1%; in assay [2] it was 89.3%; in assay [3], 85.3%; in [4] it was 70.7%; in assay [5] it was 97.3%; in assay [6], 91.3%. For the same molecule, the growth was 67.2% in assay [7]; 75.9% in assay [8]; 65.8% in assay [9]; 21.5% in [10]; -16% (active) in assay [11]; 65.8% in assay [12]. The growth in [13] is 93.8%; in [14], 79.5%; in [15], 70.9%; in assay [16], 83.1%; in [17], 67%; in assay [18], 102%. Besides, in assay [19], the growth is 99.4%.
Consider `Cc1cc(SCc2ccccc2)nc(N)n1`, for which the growth was 119% in [1]; 96.7% in [2]; 92.5% in assay [3]; 98.1% in assay [4]; 107% in assay [20]; 112% in assay [6]. For the same molecule, the growth in assay [7] is 89.4%; in assay [8], 88.1%; in assay [9] it was 98.5%; in assay [10], 106%; in assay [11] it was 105%; in [12], 105%. The growth in assay [15] is 108%; in [17], 123%; in [18], 111%; in assay [19], 105%.
For `CC(CN(C)C)Oc1ccccc1NC1=C(Cl)C(=O)C(Nc2ccccc2OC(C)CN(C)C)=C(Cl)C1=O` (configuration not stated), the growth in assay [1] was -61.2% (active); in [2], -71.7% (active); in assay [3], -96% (active); in assay [4] it was -99.9% (active); in assay [20], -97.8% (active); in assay [5] it was -98.4% (active). In addition, the growth in [8] was -1.98% (active); in assay [9], -30.8% (active); in assay [10] it was -9.43% (active); in assay [11], -34.5% (active); in assay [12] it was -85.3% (active); in [13], -72.2% (active). Further, the growth in assay [14] is -97.6% (active); in assay [15] it was 58.9%; in assay [16] it was -76.4% (active); in assay [17], -96.2% (active); in assay [18], 3.54% (active); in assay [19], -24.5% (active).
With `O=C1CC(=O)N(C(=O)c2nn(-c3ccc(Cl)cc3)cc2O)N1`, the growth in assay [1] was 53%; in assay [2], 29.6%; in [3], 45.1%; in assay [4] it was 25.6%; in [5], 38.3%; in assay [6] it was -7.19% (active). Also, the growth in [7] is 113%; in [8] it was 5.93% (active); in assay [9], 16.6%; in assay [10] it was -31.9% (active); in assay [11], -8% (active); in assay [12] it was 30.1%. The growth in assay [13] is 65.2%; in [14], 34.1%; in [15], 40.7%; in assay [16], 34.4%; in assay [17], -4.11% (active); in assay [18], 121%. Moreover, the growth in [19] was 33.6%.
